# Screens deposited in PubChem by several laboratories.
# LMP1 NFkB inh = EBV LMP1-driven NF-kappaB luciferase reporter inhibitors, primary screen, cell-based, luminescence, single point. AID 504558, 2011. inhibition, % at 12.5 µM. 350,000 tested, 0.69% active. LMP1-induced NF-kappaB luciferase reporter cells; in the data active means inhibition above about 41%;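 further: 0% = neutral control wells and 100% = reference inhibitor control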
# EWS-Fli block = EWS/Fli-driven NR0B1 reporter inhibitors, primary screen, A673 cells, NR0B1 luciferase, luminescence, MLPCN library. viability-normalised. inhibition, % at 12.6 µM. 350,000 tested, 0.67% active;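 active means mean inhibition of at least 50% after viability correction, with every replicate also passing that limit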;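 further: firefly luciferase signal divided by Alamar Blue viability fluorescence both relative to DMSO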
# LGR2 inh = inhibitors of bursicon-induced LGR2 CRE-luciferase signal, primary screen, cell-based, HEK293, CRE-luciferase reporter, bursicon stimulation; 380,000 tested, 0.35% active; AID 720647, 2013; bursicon-stimulated, 4 h; inhibition, % at 9.99 µM; Drosophila bursicon receptor LGR2 (rickets);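 active means drop in luminescence signal, shown as inhibition above about 50% in the replicate tests, limit read from the data, passing the limit was not always enough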;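 further: agonist challenge used bursicon conditioned medium at about half maximal strength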
# TWEAK-Fn14 inh = inhibitors of TWEAK-Fn14 signaling, primary screen, luciferase reporter cells, uHTS | inhibition, % at 10 µM | 360,000 tested, 2% active | AID 1159606, 2016 | TWEAK-stimulated Fn14 reporter cells, luciferase luminescence, 8 h; in the data active means inhibition above about 50%
# TROY NFkB inh = inhibitors of TROY-driven NF-kB signaling, primary screen, Q293 LMP1-TROYcd cells, NF-kB luciferase, uHTS. 360,000 tested, 0.98% active. inhibition, % at 10 µM. Q293 LMP1-TROYcd NF-kB luciferase reporter, 4 h;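 active means compounds whose plate-normalised and pattern-corrected inhibition of the luciferase reporter signal at the single screening dose is 50% or more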
# The depositor's hits bear a star; / = no result given; ! = a repeat was not active. This is a sample that favours compounds with a hit; in the whole collection about 2.5% have one here.
SMILES,LMP1 NFkB inh,EWS-Fli block,LGR2 inh,TWEAK-Fn14 inh,TROY NFkB inh
C[C@@H]1CN([C@@H](C)CO)C(=O)c2c(c3ccccc3n2C)-c2ccccc2CO[C@@H]1CN(C)C(=O)NC1CCCCC1,/,6.6,-2.8,/,/
Cc1noc(/C=C/c2ccccn2)c1[N+](=O)[O-],22.9,40.4,34.4,56.2*,23.1
COc1cc(/C=C2\COC/C(=C\c3cc(OC)c(OC)c(OC)c3)C2=O)cc(OC)c1OC,91.4*,73.7*,/,101.8*,77.6*
Cc1[nH]nc2c1C(c1cc(Br)cs1)C(C#N)=C(N)O2 (configuration not stated),14.3,19.0,14.4,60.7*,5.3
c1c2c(cc3sc(N4CCOCC4)nc13)OCCO2,62.5*,/,/,92.5*,55.0*
COc1cc(-c2c(CCO)sc3ccccc23)cc(OC)c1OC,/,56.4*,-6.9,17.2,11.2
COc1ccc(S(=O)(=O)N(C)C[C@@H]2Oc3c(NC(=O)Nc4ccc5c(c4)OCO5)cccc3C(=O)N([C@H](C)CO)C[C@H]2C)cc1,/,-8.0,28.7,/,/
O=C(NC12CC3CC(CC(C3)C1)C2)c1ccc(-c2ccccc2Cl)o1,-53.4,/,-5.0,64.2*,/
O=[N+]([O-])c1cc(-c2ncccn2)c([N+](=O)[O-])s1,10.7,60.5*,17.4,10.2,0.9
COc1ccc(-c2cn3ccccc3n2)cc1,25.3,15.2,24.6,51.0*,11.1
O=C(C[C@H]1CC[C@H]2[C@@H](COC[C@H](O)CN2C(=O)c2ccccc2F)O1)N1CCN(c2ccccc2)CC1,/,-61.2,3.2,/,/
Cc1nnc(N2CCCC(C(=O)NCc3ccc(OC(C)C)cc3)C2)c2nn(-c3ccccc3)c(C)c12 (configuration not stated),13.6,/,3.6,32.5,25.6
C[C@H](CO)N1C[C@H](C)[C@@H](CN(C)C(=O)C2CCC2)Oc2ncc(C3=CCCC3)cc2C1=O,/,-11.3,14.1,/,/
O=C(Nc1ccc(Cl)c(Cl)c1)Nc1nc(-c2ccccc2)cs1,55.8*,/,2.0,36.6,26.1
Cc1nn(-c2ccccc2)c(C)c1/C=N/NC(=O)c1cc(-c2ccc(Br)s2)[nH]n1,15.4,/,/,68.6*,13.4
CC1(C)Cc2nc3sc4c(SCC(=O)NCc5ccccc5)ncnc4c3cc2CO1,12.7,/,/,36.8,-21.0
Cc1cccc(-c2ccc([C@H]3[C@H](CO)N4C(=O)CN(C(=O)CN5CCOCC5)C[C@@H]34)cc2)c1,/,/,-24.5,/,/
O=C(O)c1ccc(NC2=C/C(=N/S(=O)(=O)c3ccccc3)c3ccccc3C2=O)cc1,-11.7,26.8,98.9*,96.7*,50.4*
CCc1noc(C)c1C(=O)OCC(=O)Nc1nc(-c2ccc(F)c(F)c2)cs1,9.1,-8.4,/,8.1,53.5*
C[C@H](CO)N1C[C@H](C)[C@H](CN(C)C(=O)NC2CCCCC2)Oc2ccc(NC(=O)CCCN(C)C)cc2C1=O,/,/,-4.3,/,/
CCc1cccc(N=c2c([N+](=O)[O-])nn(-c3ccc4c(c3)OCCO4)n2O)c1,10.5,-11.0,-52.4,31.3,55.4*
O=C(Nc1cccc(Cl)c1)c1ccc2c(=O)n3c(nc2c1)CCCCC3,-22.6,/,/,40.8,52.8*
O=C(/C=C/c1cccc([N+](=O)[O-])c1)N1CCN(c2ccccn2)CC1,-4.8,/,-17.4,-3.4,0.5
CO[C@@H]1CN(C)C(=O)c2ccc(NC(C)=O)cc2OC[C@H](C)N(C(=O)C2CC2)C[C@@H]1C,/,-3.4,9.0,/,/
O=C(Nc1nc(-c2ccc(S(=O)(=O)N3CCCCCC3)cc2)cs1)c1ccccc1,26.6,/,/,69.7*,45.3
SMILES,LMP1 NFkB inh,EWS-Fli block,LGR2 inh,TWEAK-Fn14 inh,TROY NFkB inh
C[C@@H]1CN([C@@H](C)CO)S(=O)(=O)c2ccc(C3=CCCC3)cc2O[C@@H]1CN(C)CC1CCOCC1,/,-6.8,8.0,/,/
CNC[C@H]1OCCCC[C@@H](C)Oc2ccc(NC(=O)Nc3ccccc3)cc2C(=O)N([C@@H](C)CO)C[C@H]1C,/,-5.2,9.9,/,/
COc1cccc(CNc2nc3cc(-c4cccc(Cl)c4)sc3c(=O)n2C)c1OC,/,26.7,-9.0,50.3*,10.2
CNC[C@H]1Oc2ccc(NC(=O)Nc3ccc4c(c3)OCO4)cc2C(=O)N([C@@H](C)CO)C[C@H]1C,/,12.1,13.2,/,/
N#C[C@@H]1[C@@H](c2ccc(C3=CCCC3)cc2)[C@@H](CO)N1C(=O)NC1CCCC1,/,-3.9,-12.7,/,/
O=C(Oc1ccccc1C(=O)Nc1ccccc1)c1ccc(Br)c([N+](=O)[O-])c1,-11.4,-1.6,-13.9,20.3,-41.8
CC(=O)[C@H]1CC[C@H]2[C@@H]3CC=C4C[C@@H](O)CC[C@]4(C)[C@H]3CC[C@]12C,-13.5,-2.0,0.8,-8.2,7.1
CO[C@H]1CN(C)C(=O)c2ccc(NC(=O)C3CCCCC3)cc2OC[C@@H](C)N(C(=O)c2ccccc2)C[C@H]1C,/,2.8,4.7,/,/
Cc1ccc(NC(=O)/C=N/OCC(=O)NCc2ccccc2Cl)cc1,48.2*,3.9,9.6,-21.1,-11.1
C[C@@H]1CN([C@@H](C)CO)C(=O)Cc2cc(NC(=O)C3CC3)ccc2O[C@H]1CN(C)Cc1ccc(Oc2ccccc2)cc1,/,14.3,0.1,/,/
O=C1[C@H]2CCCC[C@H]2C(=O)N1CCCCN1CCN(c2nsc3ccccc23)CC1,61.8*,15.1,15.6,-0.6,-0.3
Cc1cccc(-n2c(C)cc(C=C3C(=O)c4ccccc4C3=O)c2C)c1,9.8,/,18.6,91.9*,79.7*
CC(C)Cn1c(C(C)C)nc([N+](=O)[O-])c1S(=O)(=O)c1ccc(F)cc1,-18.0,/,/,50.2*,11.9
O=C(Nc1ccccc1F)N1CCCCN2[C@H](C1)[C@@H](c1ccc(-c3cccnc3)cc1)[C@@H]2CO,/,/,-5.1,/,/
CCCN1C(=O)/C(=C/c2ccc(C)s2)SC1=Nc1ccc(OC)cc1,-8.5,/,-7.1,8.1,-0.3
CCC(=O)N1C[C@H]2[C@@H](c3ccccc31)[C@@H](CO)N2C(=O)Nc1ccccc1,/,6.2,17.5,/,/
C=CCn1c(C)cc(C2=NNC(=NC(C)(C)C)SC2)c1C,57.3*,59.6*,0.5,83.1*,27.6
